Measurements taken from PubChem BioAssay (NCI).
This is part of a sample that, as a whole, favours compounds with a hit. Of some 83,000 tested, about 20% had one in any assay.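 For each line, cells grew in 96-well plates with the test compound present at a single concentration for 48 hours.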 A number with no mark means an inactive call. Calls of active or inactive are those of the source. Rule for the calls: active = growth percent below 10; inactive = the rest.

tested on: SR leukemia; experiment: NCI-60 one-dose screen, 48 h (100 = growth as untreated, 0 = no growth, -100 = all killed); details: 10 µM

Structure (SMILES)	growth
CC(=O)OC/C=C(/C)C[P+](c1ccccc1)(c1ccccc1)c1ccccc1	64.9%
C=CCN(CC=C)C(=O)[C@H](CC)[C@@H]1CC[C@@H](C)[C@@H]([C@H](C)[C@@H](O)[C@@H](C)C(=O)[C@H](CC)C2O[C@]3(C=CC(=O)[C@]4(CC[C@@](C)([C@H]5CC[C@](O)(CC)[C@H](C)O5)O4)O3)[C@H](C)C[C@@H]2C)O1 (some centres not stated)	49.1%
Cc1c2c(nn1C(=O)c1nn(-c3ccc(Cl)cc3)cc1O)-c1ccccc1CC2	-39.9% (active)
O=C(CCn1cnc2c(cc(-c3ccccc3)n2-c2ccccc2)c1=O)Nc1ccc(F)cc1	72.3%
COc1ccc(-c2onc(N)c2-c2cc(OC)c3c(c2)OCO3)cc1	9.86% (active)
CCCN(CCC)C(=O)[C@H](CC)[C@@H]1CC[C@@H](C)[C@@H]([C@H](C)[C@@H](O)[C@@H](C)C(=O)[C@H](CC)C2O[C@]3(C=C[C@@H](O)[C@]4(CC[C@@](C)([C@H]5CC[C@](O)(CC)[C@H](C)O5)O4)O3)[C@H](C)C[C@@H]2C)O1 (some centres not stated)	15.2%
CCOC(=O)c1cc(C(=O)c2cc(OC)c(OC)c(OC)c2)n2c1ccc1c3cccnc3ccc12	17.5%
Fc1ccc2[nH]cc(-c3nc(-c4ccsc4)cs3)c2c1	86.2%
IC(I)I	122%
Cc1ccc(-n2c(C)nn3c(=O)c4c5c(sc4nc23)CN(C)CC5)cc1	104%
CN(C)c1ccc(/C=N/NC(=O)c2ccccc2Nc2cccc(C(F)(F)F)c2)cc1	85%
N#CC1=C(N)Oc2cc(N)ccc2C1c1cccnc1 (configuration not stated)	70.6%
O=C(CCCCNC(=O)c1nc(-c2ccccc2)n(-c2ccccc2)n1)NO	76%
COc1ccc(-c2cc(-c3ccc(OC)c(OC)c3)nc(SCCCC(=O)NO)n2)cc1	15.1%
COc1cc(C2CC(c3ccccc3)=NN2C(C)=O)cc(OC)c1OC (configuration not stated)	28.1%
O=C(/C=C/C=C/c1c(C2CC2)nc2ccccc2c1-c1ccc(F)cc1)c1cccs1	-6.7% (active)
CC(C)N(CCOc1ccc(-c2nc3sccn3c2-c2ccnc(S(C)(=O)=O)n2)cc1)C(C)C	74.4%
O=C(Nc1nc(-c2ccccc2)nc2c1sc(=S)n2-c1ccccc1)C(F)(F)F	89.8%
O=C(CSc1nnc(-c2ccc(Cl)cc2)o1)Nc1ccc(C(=O)/C=C/c2ccc(Cl)cc2)cc1	98.3%

Structure (SMILES)	growth
C=CCn1c(SCC(=O)Nc2ccc(C(=O)/C=C/c3ccc(OC)cc3)cc2)nnc1-c1ccc(OC)c(OC)c1	58.7%
CN1CCN(CC(=O)Nc2cccc(-n3cc(-c4ccncc4)c(-c4ccc(Cl)c(O)c4)n3)c2)CC1	5.84% (active)
CCc1ccc(C2=NN(c3ccc(S(C)(=O)=O)cc3)C(=O)CC2)cc1	4.42% (active)
Cc1nn(-c2ccc(-c3ccc(OC(F)(F)F)cc3)cc2)c2nc(Cc3ccccc3)nc(N)c12	41.8%
Cn1c2ccccc2c2c3[nH][nH]c(=O)c3c3c4ccccc4[nH]c3c21	-12.1% (active)
CC[C@H]1OC(=O)[C@H](C)[C@@H](O[C@H]2C[C@@](C)(OC)[C@@H](O)[C@H](C)O2)[C@H](C)[C@@H](O[C@@H]2O[C@H](C)C[C@H](N(C)C)[C@H]2O)[C@](C)(OC)C/C(C)=C2/O[C@@]1(C)C=C2C	14.8%
C=C(C)[C@@H]1CC[C@]2(COCCC#N)CC[C@]3(C)[C@H](CC[C@@H]4[C@@]5(C)Cc6c([nH]c7ccccc67)C(C)(C)[C@@H]5CC[C@]43C)[C@@H]12	94.7%
CC(=O)[C@H]1CC[C@]2(C)[C@@H]1CC[C@@H]1[C@@]3(C)CC(CCC#N)(CCC#N)C(=O)C(C)(C)[C@@H]3CC[C@]12C	101%
O=C1c2ccccc2C(=O)c2c1ccc(C(Br)Br)c2Cl	-51.2% (active)
Clc1ccc(/C=C2\CCCC3C2=Nc2ccccc2NC3c2ccc(Cl)cc2)cc1 (configuration not stated)	21.5%
Cc1ccc(/C=C/C(=O)C(=O)/C=C/c2ccc(C)cc2)cc1	68%
O=C(Nc1ccccc1)Nc1ncnc2c1ncn2-c1ccccc1	70.8%
CCn1c(SC/C(=N/O)c2ccccc2)nnc1-c1ccccc1	94.8%
Cc1cc(SCc2ccccc2)nc(N)n1	106%
COc1cc2cc(Oc3ccc(NC(=O)Nc4ccc(Cl)c(C(F)(F)F)c4)cc3)c(C)nc2cc1OC	-32.5% (active)
CCCCCCCCCCCCCCCCCC[n+]1ccc2c(C)c3c(c(C)c2c1)c1cc(O)ccc1n3CC	12.2%
CN1CCc2c(sc3nc4n(-c5ccc(Cl)cc5)cnn4c(=O)c23)C1	120%
C[n+]1c2ccccc2nc2ccccc21	25.9%
